Assay outcomes deposited in PubChem BioAssay by several laboratories.
Hits are enriched below; roughly 3.6% of the tested compounds scored in any of these assays.
HSP90 refold inh: blocks HSP90-mediated luciferase refolding in reticulocyte lysate | inhibition, % at 5.6 µM | 0.91% of 290,000 active | Rabbit reticulocyte lysate, luciferase refolding luminescence, 3 h;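 active = inhibition above the screen-wide mean plus 3 SD, computed separately per campaign, cut at about 16% in these data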;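 note: inhibitors lower the luminescence because luciferase stays unfolded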
CF NFkB inh: cystic fibrosis NF-kB activation inhibition; KKLEB NF-kB-GFP reporter, PAF-induced, GFP fluorescence overnight; inhibition, % at 5 µM; 0.86% of 360,000 active; AID 588850;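 active = at least 50% inhibition at 5 µM, scaled per plate between neutral and stimulator controls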;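 note: PAF is a Pseudomonas aeruginosa culture filtrate used as stimulus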
Peg3 prom inh: Peg3 promoter activity inhibition | 1.7% of 360,000 active | inhibition, % at 20 µM | HeLa PEG-Prom luciferase reporter, luminescence, overnight;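 active = inhibition of at least 50% at 20 µM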
LGR2 antag: inhibitors of bursicon-induced Drosophila LGR2 receptor cAMP signaling; HEK293 LGR2, CRE-luciferase, bursicon-stimulated, 4 h; inhibition, % at 9.99 µM; 0.35% of 380,000 active;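 active = drop in luminescence signal, shown as inhibition above about 50% in the replicate tests, limit read from the data, passing the limit was not always enough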;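 note: agonist challenge used bursicon conditioned medium at about half maximal strength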
Mdm2-MdmX inh: disrupts the human Mdm2-MdmX interaction | O15151+Q00987 | SaOS-2 split-luciferase Mdm2/MdmX complementation, luminescence | inhibition, % at 8 µM | 3% of 330,000 active | AID 485346;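 active = inhibition of at least 50% at 8 µM in the primary screen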
Target sequence (O15151 whole entry, looked up): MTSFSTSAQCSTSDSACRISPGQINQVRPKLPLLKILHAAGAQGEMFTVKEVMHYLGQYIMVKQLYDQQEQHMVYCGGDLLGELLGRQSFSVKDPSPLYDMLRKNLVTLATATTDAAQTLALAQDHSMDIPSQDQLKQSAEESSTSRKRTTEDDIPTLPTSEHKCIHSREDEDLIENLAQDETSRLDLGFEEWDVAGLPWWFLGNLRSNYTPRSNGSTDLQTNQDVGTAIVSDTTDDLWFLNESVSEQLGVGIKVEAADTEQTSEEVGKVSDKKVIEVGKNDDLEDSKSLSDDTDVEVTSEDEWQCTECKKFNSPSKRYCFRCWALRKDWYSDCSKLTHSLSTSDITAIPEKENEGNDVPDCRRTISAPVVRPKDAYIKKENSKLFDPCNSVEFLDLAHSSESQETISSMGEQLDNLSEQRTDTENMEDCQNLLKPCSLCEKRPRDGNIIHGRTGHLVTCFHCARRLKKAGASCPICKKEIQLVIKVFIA
Target sequence (Q00987 whole entry, looked up): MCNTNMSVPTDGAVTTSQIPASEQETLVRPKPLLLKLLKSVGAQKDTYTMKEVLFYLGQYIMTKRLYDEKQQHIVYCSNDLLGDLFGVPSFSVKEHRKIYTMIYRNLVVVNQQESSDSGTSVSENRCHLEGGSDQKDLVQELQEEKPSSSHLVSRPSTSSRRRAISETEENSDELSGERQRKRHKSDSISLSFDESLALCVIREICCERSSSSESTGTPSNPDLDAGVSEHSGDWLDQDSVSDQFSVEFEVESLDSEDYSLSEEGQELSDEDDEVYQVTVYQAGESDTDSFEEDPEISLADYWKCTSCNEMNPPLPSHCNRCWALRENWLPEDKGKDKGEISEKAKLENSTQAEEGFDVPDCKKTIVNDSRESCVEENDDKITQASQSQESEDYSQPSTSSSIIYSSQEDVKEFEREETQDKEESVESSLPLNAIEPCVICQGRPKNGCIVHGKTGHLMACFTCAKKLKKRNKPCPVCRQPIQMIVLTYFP
KKLEB cytotox: counter-screen for CF NF-kB inhibitors: cytotoxicity; 0.36% of 360,000 active; KKLEB CF airway cells viability, ATPlite luminescence, overnight; active compounds read low; cells stimulated with P. aeruginosa culture filtrate; activity change (cytotoxicity), % at 5 µM;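 active = corrected activity change at or below -50% at 5 µM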
Hits are given with their value; n = inactive; x = no result given.

SMILES	HSP90 refold inh	CF NFkB inh	Peg3 prom inh	LGR2 antag	Mdm2-MdmX inh	KKLEB cytotox
Cc1cc(N/N=C/c2ccc(O)cc2O)nc(-c2ccccc2O)n1	n	77.5	67.5	x	x	n
Cc1ccc2c(c1)c1c3n2CCN(CC(O)CNC(C)C)C3CCC1 (configuration not stated)	n	n	71.7	n	n	n
CC(CN1CCOCC1)OC(=O)c1ccc(Br)cc1 (configuration not stated)	n	n	n	x	n	n
COc1ccc2c(c1)c(=O)oc1cc(OCC(=O)NC3CCCCC3)ccc12	n	n	n	x	n	n
NC(Cc1ccccc1)c1csc(Nc2nncc3ccccc23)n1 (configuration not stated)	x	n	96	n	x	n
CN1C(=O)c2cc(NC(=O)c3cccs3)ccc2OC[C@H]2O[C@@H](CC(=O)Nc3ccc4c(c3)COC4)CC[C@@H]21	x	x	x	n	x	x
CCOC(=O)/C(N=Nc1ccc(F)cc1)=C(/O)c1ccc([N+](=O)[O-])cc1	n	67	n	x	n	n
Cc1ccc(S(=O)(=O)Nc2ccc3c(c2)n(C)c(=O)n3C)cc1	n	n	n	n	n	n
CCCCCc1c(C)c(C#N)c2nc3ccccc3n2c1-n1ccnc1C	n	n	n	x	n	n
Cc1ccc(C(=O)NC(=C(Cl)Cl)S(=O)(=O)c2ccccc2)cc1	n	n	78.8	n	n	n
CS(=O)(=O)N1N=C(c2cccs2)CC1c1ccccc1O (configuration not stated)	n	n	n	n	n	n
NC(Cc1ccc(Cl)cc1)c1csc(Nc2cc(Oc3ccccc3)ncn2)n1 (configuration not stated)	x	n	108.4	x	x	n
CC(C)NC(=O)Nc1ccc2c(c1)CC(=O)N([C@H](C)CO)C[C@H](C)[C@H](CN(C)C)O2	x	x	x	n	x	x
O=S(=O)(Nc1ccc(O)c2ccccc12)c1cccs1	n	86.5	n	n	n	n
C[C@H](CO)N1C[C@H](C)[C@@H](CN(C)C(=O)Nc2ccc3c(c2)OCO3)OCCCC[C@H](C)Oc2ccc(N(C)C)cc2C1=O	x	x	x	n	x	x
COc1ccc2c3c(n(C)c2c1)[C@@H](CO)N(C(=O)C1CCC1)CC31CCN(C)CC1	x	x	x	n	x	x
O=C(C[C@H]1C=C[C@@H](NC(=O)C2CCC2)[C@@H](CO)O1)NCC1CC1	x	x	x	n	x	x
COc1cc2c(cc1NC(=O)c1ccc(C)c([N+](=O)[O-])c1)oc1ccccc12	n	n	n	n	n	n
C[C@@H]1CCCCO[C@H](CN(C)C(=O)C2CCCCC2)[C@@H](C)CN([C@@H](C)CO)C(=O)c2cc(NC(=O)CCC(F)(F)F)ccc2O1	x	x	x	n	x	x
Cc1c(C(=O)NCC2COc3ccccc3O2)oc2ccc(S(=O)(=O)N3CCOCC3)cc12 (configuration not stated)	n	n	73	x	n	n
Cc1ccnc(NC(c2cccnc2)c2ccc3cccnc3c2O)c1 (configuration not stated)	n	n	n	n	n	n
COc1cccc(Nc2nc(C(N)Cc3ccc(Cl)cc3)cs2)n1 (configuration not stated)	x	n	98.6	n	x	n
Nc1ccc(-c2nc3ccccc3o2)cc1	17	n	n	n	n	n
c1ccc(Nc2nc(N3CCCC3)nc(N3CCOCC3)n2)cc1	x	n	n	n	n	n
CCC(=O)N(C)C[C@@H]1Oc2cc(/C=C/c3ccccc3)ccc2S(=O)(=O)N([C@H](C)CO)C[C@H]1C	x	x	x	n	x	x
SMILES	HSP90 refold inh	CF NFkB inh	Peg3 prom inh	LGR2 antag	Mdm2-MdmX inh	KKLEB cytotox
S=c1[nH]nc(-c2ccc(Cl)cc2Cl)n1-c1ccc2c(c1)OCCO2	n	n	n	x	n	n
Cc1ccc(S(=O)(=O)N(C)C[C@H]2Oc3c(NS(=O)(=O)c4ccccc4)cccc3C(=O)N([C@H](C)CO)C[C@@H]2C)cc1	x	x	x	n	x	x
COC(=O)c1c(N2C(=O)[C@H]3[C@@H](C2=O)[C@]2(C(=O)Nc4c(C)cccc42)N2CCC[C@@H]32)sc(C)c1C	n	n	56	n	n	n
C[C@@H]1CN([C@H](C)CO)C(=O)Cc2cc(NC(=O)Nc3ccccc3)ccc2O[C@@H]1CN(C)Cc1ccc(C(=O)Nc2ccccc2N)cc1	x	x	x	n	x	x
O=C(CN1C(=O)c2ccccc2C1=O)c1ccc(F)cc1	n	n	n	n	n	n
COc1ccc(S(=O)(=O)Nc2ccc3c(c2)C(=O)N([C@@H](C)CO)C[C@@H](C)[C@H](CN(C)Cc2ccc(C(F)(F)F)cc2)O3)cc1	x	x	x	n	x	x
COc1ccc(CNC(=O)C(c2cccs2)N(Cc2ccco2)C(=O)Cc2cccs2)cc1 (configuration not stated)	n	n	57	x	n	n
COc1ccc(CN(C)C[C@@H]2OCCCC[C@H](C)Oc3ccc(NC(=O)Cc4ccccc4)cc3C(=O)N([C@H](C)CO)C[C@H]2C)cc1	x	x	x	n	x	x
Cc1noc(C)c1S(=O)(=O)Nc1ccc2c(c1)C(=O)N([C@H](C)CO)C[C@@H](C)[C@@H](CN(C)S(C)(=O)=O)O2	x	x	x	n	x	x
CCOc1ccc(CCN2C(=S)N([C@@H](CC(C)C)CN3CCC[C@@H]3CN3C(=S)NC[C@@H]3CC(C)C)C[C@@H]2Cc2ccc(O)cc2)cc1	x	n	n	n	x	n
O=C(C[C@H]1CC[C@H](NC(=O)Nc2ccc(C(F)(F)F)cc2)[C@H](CO)O1)NCc1ccccn1	x	x	x	n	x	x
Cc1ccc2nc3c(cc(C(=O)NCc4ccccc4)c(=N)n3CCCn3ccnc3)c(=O)n2c1	x	n	54	n	x	n
COc1cc(OC)c2nc(C)c3c(c2c1)N(c1ccc(O)cc1)CC3	n	n	65	x	x	n
CN(C)S(=O)(=O)c1ccc(NC(=O)CSc2nc3ccccc3n2-c2ccccc2)cc1	n	n	n	n	n	n
O=C1NC[C@@H](c2ccccc2)OC(=O)[C@H](Cc2ccc(F)cc2)C/C=C\C[C@H]1CC(=O)N(CCO)Cc1ccccc1	x	n	n	n	n	n
CCc1nc2ccc(C(=O)NCc3ccccc3OC)cn2c1N(CC)Cc1cccc(Br)c1	x	n	n	n	x	n
Fc1cccc(-c2nnn3c2nc(Cl)c2ccccc23)c1	n	n	107	n	x	n
O=C(Nc1cccc(Cl)c1N1CCCC1)c1ccc([N+](=O)[O-])o1	n	n	n	n	n	n
C[C@H](CO)N1C[C@H](C)[C@@H](CN(C)Cc2ccc(C(=O)O)cc2)Oc2c(NC(=O)c3cnccn3)cccc2C1=O	x	x	x	n	x	x
C[C@H]1CN([C@@H](C)CO)C(=O)c2cccc(NC(=O)c3ccc(-c4nccs4)cc3)c2O[C@H]1CN(C)C(=O)Nc1ccccc1	x	x	x	n	x	x
O=C(Cn1ncc2c([nH]c3ccccc32)c1=O)Nc1ccc(CN2CCCCC2)cc1	n	n	73	x	n	n
COc1ccc(/C=N/NC(=O)c2ccc(Cl)cc2)cc1Cn1cc(Cl)cn1	n	n	n	n	n	-51
